In PubChem BioAssay (NCATS):
Inconclusive results are not listed. Entries that show only a call come without a potency. Values without a mark were called inactive. Active and inactive are the calls of the source. Calls follow the shape of the dose curve; as a rule, active = well fitted inhibition curve with a large enough effect; inconclusive = small, poorly fitted or top-dose-only effect; inactive = flat fitted curve, though single readings scatter.

Assay: P-glycoprotein substrates identified in KB-8-5-11 adenocarcinoma cell line, qHTS therapeutic library screen (AID 1346987); also: nearly all actives have a fitted effect of over 65% in size
Details: KB-8-5-11 (P-gp overexpressing) viability, CellTiter-Glo, 72 h; series mostly up to 44.5 µM
Method in brief: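 Compounds are pinned in dose-response onto KB-8-5-11 cells (500 cells/well, colchicine-free medium) and left 72 h at 37 degree C. CellTiter-Glo luminescence then yields AC50 values.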
Potency is read from the fitted curve at half-maximal effect.

Row | SMILES | Potency | activity change, negative = cytotoxicity
1 | O=c1[nH]cc(N(CCCl)CCCl)c(=O)[nH]1 | inactive | 
2 | COCC(C)N(C(=O)CCl)c1c(C)csc1C (centres undefined) | inactive | 
3 | CC(=O)O[C@H]1CC[C@H]2[C@@H]3CCC4=CC(=O)CCC4=C3C=C[C@]12C | 7.31 µM (active) | 
4 | CCOC(=O)c1ccccc1C(=O)OCC | inactive | 
5 | CC(C)(C)c1cc(O)ccc1O | inactive | 
6 | CC[N+](C)(CC)CCOC(=O)C(O)(c1ccccc1)c1ccccc1 | inactive | 
7 | N#CC(OC1OC(COC2OC(CO)C(O)C(O)C2O)C(O)C(O)C1O)c1ccccc1 (centres undefined) | inactive | 
8 | C[C@]12CC[C@H](OS(=O)(=O)O)CC1=CC[C@@H]1[C@@H]2CC[C@]2(C)C(=O)CC[C@@H]12 | inactive | 
9 | CO[C@@H]1[C@H](O)[C@@H](O[C@@H]2C[C@H]3CC[C@@H]4C(CC[C@]5(C)[C@@H](C6=CC(=O)OC6)CC[C@]45O)[C@@]3(C)[C@H](O)C2)O[C@H](C)[C@@H]1O[C@@H]1O[C@H](CO)[C@@H](O)[C@H](O)[C@H]1O (some centres undefined) | 0.385 µM (active) | 
10 | CCN1CC2(COC)C3[C@@H](OC)C4C1C3(C1C[C@]3(O)[C@H](OC(=O)c5ccccc5)C1[C@]4(OC(C)=O)[C@@H](O)[C@@H]3OC)[C@H](OC)C[C@H]2O (some centres undefined) | inactive | 
11 | COC1CC(O[C@H]2CC[C@]3(C=O)C4CC[C@]5(C)[C@@H](C6=CC(=O)OC6)CC[C@]5(O)[C@@H]4CC[C@]3(O)C2)OC(C)C1O[C@@H]1O[C@H](CO)[C@@H](O)[C@H](O)[C@H]1O (some centres undefined) | 0.153 µM (active) | 
12 | O=C(CCl)c1ccc(Oc2ccc(C(=O)CCl)cc2)cc1 | inactive | 
13 | C[C@]12CC[C@H](O)C[C@H]1CC[C@@H]1[C@@H]2CC[C@]2(C)[C@@H](c3ccc(=O)oc3)C[C@H]3O[C@]132 | 1.84 µM (active) | 
14 | ClC1=C(Cl)[C@]2(Cl)[C@@H]3[C@H]4C[C@H]([C@@H]5O[C@H]45)[C@@H]3[C@@]1(Cl)C2(Cl)Cl | inactive | 
15 | CCCCNCC(O)c1ccc(O)cc1 (centres undefined) | inactive | 
16 | c1ccc2sc(SNC3CCCCC3)nc2c1 | inactive | 
17 | C1=C2CCCN[C@H]2[C@@H]2C[C@H]1[C@H]1CCCCN1C2 | inactive | 
18 | Clc1ccc(N2C[C@H]3CC[C@@H](C2)N3)nn1 | inactive | 
19 | CCC(=O)O[C@]1(c2ccccc2)CCN(C)C[C@H]1C | inactive | 
20 | COCC1OC(=O)c2coc3c2C1(C)C1=C(C3=O)C2CCC(=O)C2(C)CC1O (centres undefined) | inactive | 

Row | SMILES | Potency | activity change, negative = cytotoxicity
21 | Oc1cc(Cl)c(Cl)cc1Cl | inactive | 
22 | C=CC(C)(O)CC/C=C(\C)C(=O)O[C@H]1[C@H](O)[C@@H](CO)O[C@@H](OC(=O)[C@]23CCC(C)(C)CC2C2=CCC4[C@@]5(C)CC[C@H](O[C@@H]6O[C@H](CO[C@@H]7OC[C@H](O)[C@H](O)[C@H]7O[C@@H]7OC[C@@H](O)[C@H](O)[C@H]7O)[C@@H](O)[C@H](O)[C@H]6O)C(C)(C)C5CC[C@@]4(C)[C@]2(C)CC3)[C@@H]1OC1OC(C)C(O[C@@H]2OC[C@@H](O)[C@H](O[C@@H]3OC[C@@H](O)[C@H](O)[C@H]3O)[C@H]2O)C(O)C1O (some centres undefined) |  | 3.69% [at 9.29 µM]
23 | O=C1CN=C(c2ccccc2)c2cc(Cl)ccc2N1CC1CC1 | 9.2 µM (active) | 
24 | O=C1CCO1 | inactive | 
25 | OC1(c2ccc(Cl)cc2)c2ccccc2C2=NCCN21 (centres undefined) | inactive | 
26 | CCCC(C)(COC(N)=O)COC(=O)NC1CC1 (centres undefined) | inactive | 
27 | CC(N)Cc1ccc(O)cc1 (centres undefined) | inactive | 
28 | CNC(C)C(O)c1ccc(O)cc1 (centres undefined) | inactive | 
29 | CCCC(=O)OC(C(Cl)(Cl)Cl)P(=O)(OC)OC (centres undefined) | inactive | 
30 | C[C@]12CC[C@H]3[C@@H](CCC4=C(Cl)C(=O)CC[C@@]43C)[C@@H]1CC[C@@H]2O | 13 µM (active) | 
31 | CCN(CC)C(=O)/C(Cl)=C(\C)OP(=O)(OC)OC | inactive | 
32 | CC(Cc1ccccc1)NC=O (centres undefined) | inactive | 
33 | CCCCCCCCOC(=O)c1ccccc1C(=O)OCCCCCCCC | inactive | 
34 | O=C1CCCCC1CN1CCCCC1 (centres undefined) | inactive | 
35 | C[C@H]1CC[C@]2(NC1)O[C@H]1C[C@H]3[C@@H]4CC[C@H]5C[C@@H](O[C@@H]6O[C@H](CO)[C@H](O[C@@H]7O[C@H](CO)[C@@H](O)[C@H](O[C@@H]8OC[C@@H](O)[C@H](O)[C@H]8O)[C@H]7O[C@@H]7O[C@H](CO)[C@@H](O)[C@H](O)[C@H]7O)[C@H](O)[C@H]6O)CC[C@]5(C)[C@H]4CC[C@]3(C)[C@H]1[C@@H]2C | 20.6 µM (active) | 
36 | COC1CC(OC2CCC3(C)C(CCC4C3CCC3(C)C(C5=CC(=O)OC5)C(OC(C)=O)CC43O)C2)OC(C)C1OC1OC(CO)C(O)C(O)C1O (centres undefined) | 0.685 µM (active) | 
37 | CCN1C[C@]2(COC(=O)c3ccccc3N3C(=O)C[C@H](C)C3=O)CC[C@H](OC)[C@@]34[C@@H]5C[C@H]6[C@H](OC)[C@@H]5[C@](O)(C[C@@H]6OC)[C@](O)([C@@H](OC)[C@H]23)[C@@H]14 | inactive | 
38 | CC(=O)OCC(=O)[C@H]1CC[C@H]2[C@@H]3CC[C@H]4C[C@H](O)CC[C@]4(C)[C@H]3C(=O)C[C@]12C | inactive | 
39 | CC(C)(O)[C@@H]1[C@H]2OC(=O)[C@@H]1[C@]1(O)C[C@H]3O[C@]34C(=O)O[C@H]2[C@]14C | inactive | 
